Experimental data published in PubChem BioAssay AID1347419 (Sanford-Burnham Center for Chemical Genomics, 2020).
The whole screen tested about 99,000 compounds, of which about 820 (0.83%) were called active.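 The calls were made as follows: active = Z-score of -3 or lower, scaled per plate to the spread of control and sample wells; inactive = z-score above -3.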 The list comes from a sample in which actives are over-represented; it also holds similar structures and randomly drawn compounds.

Target: Protein-tyrosine kinase 2-beta (Homo sapiens) (UniProt Q14289)
Sequence (Q14289 whole entry, looked up): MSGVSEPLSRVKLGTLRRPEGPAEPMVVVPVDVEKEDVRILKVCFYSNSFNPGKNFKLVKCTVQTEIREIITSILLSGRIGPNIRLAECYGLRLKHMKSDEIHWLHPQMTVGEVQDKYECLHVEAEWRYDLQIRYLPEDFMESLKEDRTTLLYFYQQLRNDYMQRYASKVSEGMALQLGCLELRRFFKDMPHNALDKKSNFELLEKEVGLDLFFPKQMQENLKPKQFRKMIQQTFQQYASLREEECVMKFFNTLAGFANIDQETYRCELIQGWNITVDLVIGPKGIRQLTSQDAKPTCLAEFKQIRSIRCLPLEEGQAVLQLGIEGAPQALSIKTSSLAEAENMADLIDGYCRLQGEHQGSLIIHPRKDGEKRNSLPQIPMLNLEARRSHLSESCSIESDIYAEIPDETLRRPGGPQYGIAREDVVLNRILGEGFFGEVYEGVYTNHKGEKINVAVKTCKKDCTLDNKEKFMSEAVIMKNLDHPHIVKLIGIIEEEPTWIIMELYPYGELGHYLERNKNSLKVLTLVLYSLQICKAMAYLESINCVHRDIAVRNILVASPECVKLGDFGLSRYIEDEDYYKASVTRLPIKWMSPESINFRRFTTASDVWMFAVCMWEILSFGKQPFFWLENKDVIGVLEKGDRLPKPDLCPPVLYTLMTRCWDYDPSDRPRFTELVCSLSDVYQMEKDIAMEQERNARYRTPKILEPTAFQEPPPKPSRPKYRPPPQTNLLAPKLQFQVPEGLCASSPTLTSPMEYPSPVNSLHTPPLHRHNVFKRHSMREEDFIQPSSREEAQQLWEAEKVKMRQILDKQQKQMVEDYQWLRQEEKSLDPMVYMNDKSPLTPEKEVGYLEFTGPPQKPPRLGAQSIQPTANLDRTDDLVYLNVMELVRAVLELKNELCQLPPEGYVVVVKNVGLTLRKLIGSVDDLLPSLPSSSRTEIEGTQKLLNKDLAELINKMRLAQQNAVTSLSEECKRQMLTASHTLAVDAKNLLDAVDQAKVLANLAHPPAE
Test: Pyk2 FERM oligomerization blockers – Q293 cells, FERM NanoBiT luminescence, HTS, primary screen (AID 1347419);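 also: the deposit names both 25 µM and 10 µM; negative z-score means lost luminescence so less FERM oligomerization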
Design: dose or concentration left out as unconfirmed
Settings: stronger effect = lower value

Compound	z-score
CCCCC(=O)Nc1ccc2c(c1)OCCO2	-0.26 (inactive)
Cc1ccc(-n2c(SCC(=O)NCc3ccc4c(c3)OCO4)nnc2-c2cccnc2)c(C)c1	-4.03 (active)
Cn1c(=O)c2cn(-c3cccc4ccccc34)cc2n(C)c1=O	-3.24 (active)
CNc1ccc(NC(C)=O)cc1[N+](=O)[O-]	-0.8 (inactive)
N#Cc1c(NC(=O)CCCN2C(=O)c3ccccc3C2=O)oc(-c2ccccc2)c1-c1ccccc1	-3.57 (active)
Cc1ccc(C(=O)COC(=O)c2cccc(N3C(=O)c4c(C)nc5ccccc5c4C3=O)c2)cc1C	0.74 (inactive)
Cc1cc(OCCN2CCCC2)cc(C(C)C)c1	1.27 (inactive)
Cc1nc2ccccc2n1CC(=O)N/N=C/c1cccs1	0.4 (inactive)
CCOC(=O)CC(=O)CSc1nc(-c2ccccc2)cc(-c2ccc(Cl)cc2)c1C#N	-0.86 (inactive)
O=C(NCCc1ccccc1)C1CCN(S(=O)(=O)c2ccc(Br)s2)CC1	0.91 (inactive)
COc1ccc(-c2cc(C3CCN(c4ncccc4[N+](=O)[O-])CC3)[nH]n2)cc1	-3.98 (active)
CCOC(=O)C1=C(C)NC(C)=C(C(=O)OCC)C1c1ccccn1	1.06 (inactive)
Cc1ccc(NC(=O)NC(=O)CSc2nnc(-c3ccc(OC(F)F)cc3)n2N)c(C)c1	-0.1 (inactive)
Cc1cccc(NC(=O)COc2ccccc2C)n1	0.47 (inactive)
CCOC(=O)CNC(=O)CSc1nnnn1-c1cc(C)ccc1C	-0.31 (inactive)
Cc1ccc2nc(-c3cccnc3)c(NC3CCCC3)n2c1	0.15 (inactive)
CSCCC(NC(=O)COc1ccccc1)C(=O)Nc1ccc(C)cc1 (stereo unspecified)	0.49 (inactive)
COC(=O)C1=NNC2(c3ccc(C)cc3)C(=O)N(c3cccc(C)c3C)C(=O)C12 (stereo unspecified)	-0.49 (inactive)
CC(NC(=O)COC(=O)C1CCN(S(=O)(=O)c2ccccc2C(F)(F)F)CC1)c1ccccc1 (stereo unspecified)	-0.04 (inactive)
CCOc1cccc(-c2nn3c(-c4ccccn4)nnc3s2)c1	-1.53 (inactive)
CN1/C(=c2/s/c(=C3/C(=O)N(c4ccccc4)NC3=Nc3ccccc3)n(C)c2=O)C(C)(C)c2ccccc21	-3.22 (active)
CCOC(=O)c1c(NC(=O)C2CCN(S(=O)(=O)c3ccc(Cl)cc3)CC2)sc2c1CCCC2	0.49 (inactive)
COc1ccc2[nH]cc(/C=C(/C#N)S(=O)(=O)c3ccccc3)c2c1	-3.31 (active)
CCOc1ccc(Br)cc1S(=O)(=O)Nc1cccc(S(=O)(=O)N(CC)CC)c1	1.18 (inactive)
Cc1ccccc1NC(=O)c1ccccc1NS(=O)(=O)c1cccc2cccnc12	-1.55 (inactive)
CCCCNC(=O)CCn1c(=O)c2ccccc2n(Cc2cc(C)ccc2C)c1=O	1.04 (inactive)

Compound	z-score
Cc1cc([N+](=O)[O-])ccc1NC1CCCC1	0.61 (inactive)
C/C(=N\N=C(N)N)c1ccc(Cl)cc1	-0.37 (inactive)
COc1ccc(-c2cc(C(F)(F)F)nc(SCC(=O)Nc3ccc4c(c3)OCO4)n2)cc1OC	-0.25 (inactive)
Cc1cc(C)c2[nH]c(=O)c(C(c3nnnn3Cc3ccc4c(c3)OCO4)N3CCCC3)cc2c1 (stereo unspecified)	0.33 (inactive)
COC(=O)c1ccc(C(=O)Nc2cc(Cl)ccc2Cl)cc1NC(=O)c1ccccc1C	0.09 (inactive)
N#C/C(=C\c1ccc(N2CCOCC2)o1)C(=O)N1CCOCC1	0.12 (inactive)
CC(=O)Nc1ccc(SCC(=O)Nc2ccccc2Oc2ccccc2)cc1	-1.74 (inactive)
COc1ccc(C2CC(=O)Nc3sc(=N)c4c(N)c(C#N)c(N)nc4c32)cc1OC (stereo unspecified)	-1.89 (inactive)
OC(COCc1ccco1)CN1CCN(c2ccccc2)CC1 (stereo unspecified)	1 (inactive)
CCOC(=O)c1ccc(N/C(=N/S(=O)(=O)c2ccccc2)c2ccccc2)cc1	-1.09 (inactive)
COC(=O)c1c(NC(=O)CN2CCN(S(=O)(=O)c3ccccc3[N+](=O)[O-])CC2)sc2c1CCC(C)C2 (stereo unspecified)	0.28 (inactive)
Cc1ccc(-c2nnc(-c3ccc(NC(=O)c4cccs4)cc3)o2)cc1	-0.15 (inactive)
CC(C)CC(=O)NC(=S)Nc1cc(C(=O)O)ccc1Cl	0.14 (inactive)
CCC(C)(C)n1nnnc1C(c1cccs1)N1CCN(c2nc3ccccc3s2)CC1 (stereo unspecified)	-3.48 (active)
C=CCOC(=O)C1=C(C)NC(SCC(=O)OCC)=C(C#N)C1c1ccc(C)cc1 (stereo unspecified)	-1.05 (inactive)
CC(=O)c1c(O)cc2n(c1=O)-c1ccc(Cl)cc1C2(C)C	-0.76 (inactive)
O=C(Cc1c[nH]c2ccccc12)N/N=C/c1cccc(F)c1	-0.81 (inactive)
COc1cc(-c2cc(C(=O)OCC(=O)Nc3ccc4c(c3)OCO4)c3ccccc3n2)cc(OC)c1OC	-0.31 (inactive)
O=C(Nc1ccc2c(c1)OCCO2)c1ccncc1	0.87 (inactive)
c1ccc(-c2cc(-c3nnc4sc(-c5ccccn5)nn34)[nH]n2)cc1	-3.26 (active)
O=C(Nc1ccccc1)c1cc2ccccc2[nH]1	0.86 (inactive)
Cc1ccc(S(=O)(=O)N(CC(=O)N/N=C/c2ccc(F)cc2)c2cccc3cccnc23)cc1	-0.75 (inactive)
Fc1ccccc1C(c1nnnn1Cc1ccc2c(c1)OCO2)N1CCN(Cc2ccccc2)CC1 (stereo unspecified)	-3.73 (active)
Cc1ccc(OCC(=O)OC(C)CN(C)Cc2ccccc2)cc1 (stereo unspecified)	2.87 (inactive)
Cc1cccc(Nc2ccccc2C(=O)NCc2ccco2)c1C	-0.62 (inactive)
